In PubChem BioAssay:
Several values for one entry are separate records, joined by “and”; a condition that tells them apart may be missing. Identical values can stand only once. Results filed as inconclusive are left out. For part of these data: Measured potencies and affinities stand elsewhere. Activity calls are given as the source filed them. Unless noted, no rule for the calls is given here.

How the values were obtained:
[1] = antimalarial activity against Dd2 strain (AID 2302;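 active = growth inhibition above 50% at the single 2 µM test dose, taken to imply half-maximal potency below 2 µM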;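 also: 0% = DMSO untreated growth and 100% = chloroquine plus artemisinin killed control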); conditions: P. falciparum Dd2 in RBCs, LDH growth readout, 72 h; at 2 µM; stronger effect = higher value
[2] = HepG2 cytotoxicity, primary screen, cytotoxicity control for P. falciparum antimalarial project, cell-based, ATP luminescence (AID 2303;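 active = inhibition above 50%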;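 also: 0% = DMSO wells and 100% = digitonin-killed cells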); conditions: HepG2 viability, 24-48 h, at 10 µM, stronger effect = higher value
[3] = target: L-lactate dehydrogenase (Plasmodium falciparum (isolate CDC / Honduras)) (UniProt Q27743); assay: PfLDH activity inhibition – cell lysate, 3D7 strain, counter-screen for P. falciparum growth inhibition project (AID 2304);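 also: 0% = vehicle and 100% = reference inhibitor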; conditions: P. falciparum 3D7 crude extract, LDH APAD/NBT absorbance; at 2 µM; stronger effect = higher value
[4] = inhibition of 3D7 malaria parasite growth – strain 3D7 (AID 2306);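 also: 0% = DMSO wells and 100% = chloroquine plus artemisinin control wells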; conditions: P. falciparum 3D7 erythrocytic growth, LDH absorbance, 72 h; at 2 µM; stronger effect = higher value
[5] = target: Calcium-dependent protein kinase 1 (Plasmodium falciparum (isolate 3D7)) (UniProt P62344); assay: PfCDPK1 kinase inhibitors, biochemical, TCAMS library (AID 1159585; cut-off not given, nearly all actives have IC50 up to about 0.98 µM;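 also: inhibitors leave more ATP so luminescence rises with inhibition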); conditions: recombinant PfCDPK1, Kinase-Glo ATP depletion luminescence
[6] = target: Plasmodium falciparum protein kinase 6 (PK6, PF3D7_1337100) (UniProt Q8IDW1); assay: PfPK6 kinase inhibitors, biochemical, TCAMS library (AID 1159586); conditions: recombinant PfPK6, Kinase-Glo ATP depletion luminescence
[7] = target: Protein kinase 7 (PK7), Plasmodium falciparum 3D7 (PF3D7_0213400) (UniProt Q7YTF7); assay: inhibition of Plasmodium PK7 catalytic activity – biochemical, TCAMS antimalarial set, Kinase-Glo luminescence (AID 1159587); conditions: recombinant PfPK7, Kinase-Glo ATP depletion luminescence
[8] = target: Calcium-dependent protein kinase 4 (Plasmodium falciparum (isolate 3D7)) (UniProt Q8IBS5); assay: PfCDPK4 kinase inhibitors, biochemical, TCAMS library (AID 1159588; cut-off not given, nearly all actives have IC50 up to about 0.91 µM); conditions: recombinant PfCDPK4, Kinase-Glo ATP depletion luminescence
[9] = liver-stage malaria parasite growth inhibition, primary screen, cell-based, HepG2, luciferase luminescence, HepG2 viability (AID 624349; in the data active = parasite load remaining mostly below about 12%, no sharp cut-off; inactive = mostly above about 10%;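 also: 100% = mean of DMSO negative control wells on the same plate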); conditions: P. berghei liver stage in HepG2, luciferase luminescence, concentration not given here; parasite load remaining: stronger effect = lower value; viability: measured here: HepG2 viability without parasites
[10] = system: Aerobactin synthetase IucA (Klebsiella pneumoniae); assay: IucA aerobactin synthetase inhibitors, biochemical, Tocris library, absorbance (AID 1345561); conditions: purified IucA enzyme assay, absorbance (OD) read-out; stronger effect = lower value;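 tested at 8 µM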;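 also: 100% = enzyme without compound and 0% = no enzyme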
[11] = sensitizers of A549 cells to miR-34 induction, primary screen, imaging, A549 dox-inducible miR-34, nuclei and caspase counts (AID 1347080;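 active = compounds whose cell count with miR-34 switched on is under 0.7 times the count with it off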); conditions: A549 miR-34 inducible, Hoechst nuclei count, 48 h
[12] = survival rescue of mitochondrial mutant cells in low glucose, primary screen, MELAS cybrids, Rieske KO mouse fibroblasts, CellTiter-Glo (AID 1508586;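 active = mean z-score across replicates of 1.96 or higher in either the MELAS or the Rieske mutant cell line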;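 also: z relative to plate mean and SD of compound and empty wells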)
[13] = viability rescue of complex I mutant cybrids, primary screen, cell-based, galactose medium, ATP luminescence (AID 1645843;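 active = z-score of at least 1.8 in each of two replicates, scored against plate mean and spread of sample wells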;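 also: positive z means more ATP and so rescue of galactose-driven cybrid death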); conditions: complex I mutant cybrid cells, 72 h, stronger effect = higher value
[14] = inhibitors of Cryptococcus chitosan production, flow cytometry, Cibacron Brilliant Red staining (AID 1347148); conditions: Cryptococcus neoformans chitosan, stronger effect = lower value; at 10 µM unless noted;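 also: compound exposure lasted three days at 37 degrees C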
[15] = growth inhibition of DIPG glioma cells, dose response, cell-based, SU-DIPG-XVII, MIPE5.0, CellTiter-Glo, qHTS (AID 1347060; cut-off not given, nearly all actives have AC50 up to about 26 µM;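 also: cells exposed to compound for 48 hours before viability readout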); conditions: SU-DIPG-XVII viability, CellTiter-Glo ATP luminescence
[16] = growth inhibition of DIPG glioma cells, dose response, cell-based, SU-DIPG-XIII, MIPE4.0, CellTiter-Glo, qHTS (AID 1347061; cut-off not given, nearly all actives have AC50 up to about 37 µM;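 also: cells exposed to compound for 48 hours before readout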); conditions: SU-DIPG-XIII viability, CellTiter-Glo ATP luminescence
[17] = growth inhibition of DIPG glioma cells, dose response, cell-based, JHH-DIPG-1, MIPE4.0, CellTiter-Glo, qHTS (AID 1347062; cut-off not given, nearly all actives have AC50 up to about 27 µM;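 also: cells exposed to compound for two days before readout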); conditions: JHH-DIPG-1 viability, CellTiter-Glo ATP luminescence
[18] = growth inhibition of DIPG glioma cells, dose response, cell-based, SU-DIPG-IV, MIPE4.0, CellTiter-Glo, qHTS (AID 1347063; cut-off not given, nearly all actives have AC50 up to about 30 µM;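 also: compound exposure lasted 48 hours before the viability readout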); conditions: SU-DIPG-IV viability, CellTiter-Glo ATP luminescence
[19] = growth inhibition of DIPG glioma cells, dose response, cell-based, SU-DIPG-XIII, MIPE5.0, CellTiter-Glo, qHTS (AID 1347064; cut-off not given, nearly all actives have AC50 up to about 23 µM;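 also: cells exposed to compound for 48 hours before the viability read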); conditions: SU-DIPG-XIII viability, CellTiter-Glo ATP luminescence
[20] = viability loss in pontine glioma line – cell-based, SU-DIPG-XXV, MIPE5.0, CellTiter-Glo, qHTS, dose response (AID 1347065; cut-off not given, nearly all actives have AC50 up to about 26 µM;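 also: cells exposed to compound for 48 hours before ATP readout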); conditions: CellTiter-Glo ATP luminescence
[21] = SU-DIPG-VI glioma cell viability, MIPE4.0 library, CellTiter-Glo luminescence, qHTS (AID 1347066; cut-off not given, nearly all actives have AC50 up to about 30 µM;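 also: cells exposed to compound for 48 hours before readout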); conditions: CellTiter-Glo ATP luminescence
[22] = JHH-DIPG-1 glioma cell viability, MIPE5.0 library, CellTiter-Glo luminescence, qHTS (AID 1347067; cut-off not given, nearly all actives have AC50 up to about 26 µM;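 also: cells exposed to compound for 48 hours before readout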); conditions: JHH-DIPG-1 glioma viability, CellTiter-Glo ATP luminescence
[23] = SU-DIPG-XXV glioma cell viability, MIPE5.0 library, qHTS (AID 1347068; cut-off not given, nearly all actives have IC50 up to about 30 µM;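 also: cells exposed to compound for 48 hours before viability readout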)
[24] = stronger effect = lower value, cell number ratio, induced over uninduced
[25] = measured here: relative caspase fold change +Dox/-Dox
[26] = measured here: total cells with miR-34 induction, stronger effect = lower value
[27] = measured here: total cells without miR-34 induction
[28] = MELAS cybrid survival, CellTiter-Glo 48 h, stronger effect = higher value
[29] = Rieske KO mouse fibroblast survival, CellTiter-Glo 72 h

Chain of Calcium-dependent protein kinase 1 (Plasmodium falciparum (isolate 3D7)) (P62344 whole entry, looked up): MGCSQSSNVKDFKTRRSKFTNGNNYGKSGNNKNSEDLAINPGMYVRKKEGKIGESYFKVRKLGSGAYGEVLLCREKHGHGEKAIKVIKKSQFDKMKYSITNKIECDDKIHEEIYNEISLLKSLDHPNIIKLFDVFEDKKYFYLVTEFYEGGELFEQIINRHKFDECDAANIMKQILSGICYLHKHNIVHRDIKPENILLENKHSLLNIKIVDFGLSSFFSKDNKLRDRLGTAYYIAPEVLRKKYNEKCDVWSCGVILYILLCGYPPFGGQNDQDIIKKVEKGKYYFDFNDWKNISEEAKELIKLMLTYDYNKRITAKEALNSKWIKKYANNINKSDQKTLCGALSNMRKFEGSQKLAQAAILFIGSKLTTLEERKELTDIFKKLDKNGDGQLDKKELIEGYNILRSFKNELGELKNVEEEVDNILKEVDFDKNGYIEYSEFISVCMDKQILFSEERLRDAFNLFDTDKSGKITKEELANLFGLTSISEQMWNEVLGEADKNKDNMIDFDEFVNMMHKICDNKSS
Chain of L-lactate dehydrogenase (Plasmodium falciparum (isolate CDC / Honduras)) (Q27743 whole entry, looked up): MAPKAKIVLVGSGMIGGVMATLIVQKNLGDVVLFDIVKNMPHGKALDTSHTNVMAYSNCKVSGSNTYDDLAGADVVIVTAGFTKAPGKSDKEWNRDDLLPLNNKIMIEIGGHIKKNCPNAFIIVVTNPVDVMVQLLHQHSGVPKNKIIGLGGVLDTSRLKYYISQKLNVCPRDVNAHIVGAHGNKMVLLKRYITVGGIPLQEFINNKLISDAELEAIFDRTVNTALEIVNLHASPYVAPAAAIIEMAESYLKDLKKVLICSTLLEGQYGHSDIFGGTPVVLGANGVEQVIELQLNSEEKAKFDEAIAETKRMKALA
Chain of Protein kinase 7 (PK7), Plasmodium falciparum 3D7 (PF3D7_0213400) (Q7YTF7 1-343): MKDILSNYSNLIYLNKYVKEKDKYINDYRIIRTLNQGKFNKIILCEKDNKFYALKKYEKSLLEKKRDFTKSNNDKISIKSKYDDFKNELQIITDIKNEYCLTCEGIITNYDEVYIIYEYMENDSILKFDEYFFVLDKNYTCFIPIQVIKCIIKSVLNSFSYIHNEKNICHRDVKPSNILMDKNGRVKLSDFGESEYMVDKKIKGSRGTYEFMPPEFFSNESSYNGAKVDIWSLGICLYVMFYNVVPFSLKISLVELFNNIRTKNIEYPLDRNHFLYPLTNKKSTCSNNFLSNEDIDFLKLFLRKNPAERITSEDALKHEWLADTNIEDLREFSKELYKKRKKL
Chain of Plasmodium falciparum protein kinase 6 (PK6, PF3D7_1337100) (Q8IDW1 1-305): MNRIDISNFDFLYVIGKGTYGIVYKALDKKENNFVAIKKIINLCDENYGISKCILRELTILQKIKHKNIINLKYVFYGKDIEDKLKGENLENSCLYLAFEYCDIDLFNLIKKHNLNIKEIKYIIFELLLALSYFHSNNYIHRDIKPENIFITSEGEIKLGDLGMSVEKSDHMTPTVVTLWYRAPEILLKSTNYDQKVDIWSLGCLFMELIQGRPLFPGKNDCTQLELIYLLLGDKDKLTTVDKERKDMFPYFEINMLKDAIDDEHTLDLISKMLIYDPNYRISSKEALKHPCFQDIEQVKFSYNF
Chain of Calcium-dependent protein kinase 4 (Plasmodium falciparum (isolate 3D7)) (Q8IBS5 whole entry, looked up): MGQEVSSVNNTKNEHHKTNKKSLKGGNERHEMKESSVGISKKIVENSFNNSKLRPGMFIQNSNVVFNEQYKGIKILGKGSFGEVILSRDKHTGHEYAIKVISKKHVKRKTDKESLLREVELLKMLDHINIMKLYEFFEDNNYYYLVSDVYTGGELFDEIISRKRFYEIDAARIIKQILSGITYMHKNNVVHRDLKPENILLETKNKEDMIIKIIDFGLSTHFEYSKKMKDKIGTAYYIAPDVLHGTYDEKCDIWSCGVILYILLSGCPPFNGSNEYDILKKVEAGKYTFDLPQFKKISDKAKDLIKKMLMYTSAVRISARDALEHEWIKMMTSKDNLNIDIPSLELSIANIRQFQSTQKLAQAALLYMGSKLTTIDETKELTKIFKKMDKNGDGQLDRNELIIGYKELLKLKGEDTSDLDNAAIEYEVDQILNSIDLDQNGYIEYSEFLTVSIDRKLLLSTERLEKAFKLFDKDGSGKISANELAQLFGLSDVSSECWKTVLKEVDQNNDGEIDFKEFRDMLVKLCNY

O=C1Nc2cccc3c2C1(CCCCN1CCC(c2cc4ccncc4[nH]2)CC1)CCC3 (configuration not stated)
inactive: growth inhibition [1] -2% and -4% | inhibition [2] -1% and -8% | inhibition [3] -3% | outcome [5] | outcome [6] | outcome [7] | outcome [8]
active: growth inhibition [4] 97% and 99%

Cc1cnc(N)c(/C=C/c2cncc(C(=O)NCCc3ccc(Cl)cc3Cl)c2)c1
inactive: inhibition [2] 2% | outcome [5] | outcome [6] | outcome [7] | outcome [8]
active: growth inhibition [1] 100%

COc1ccc(Cl)cc1NC(=O)Nc1cc(C)nc2ccccc12
0.387 and 0.813: fold change [11, 25]
6720 and 4040: cell count [11, 26]
active: growth inhibition [1] 99% | growth inhibition [4] 101%
153%: viability [9]
0.602: z-score [12, 29]
inactive: inhibition [2] 10% | inhibition [3] -3% | parasite load remaining [9] 55.8% | outcome [5] | outcome [6] | outcome [7] | outcome [8] | remaining activity [10] 102% | fold change [11, 24] 0.905 and 1.03 | z-score [12, 28] -0.407 | z-score [13] -0.645
7420 and 3920: cell count [11, 27]

CCOc1ccc(-c2nc3ccc(-c4nc5ccc(N6CCN(C)CC6)cc5[nH]4)cc3[nH]2)cc1
active: growth inhibition [1] 99% | growth inhibition [4] 100%
0.41: fold change [11, 25]
805: cell count [11, 26]
711: cell count [11, 27]
inactive: inhibition [2] 16% | inhibition [3] 1% | outcome [5] | outcome [6] | outcome [7] | outcome [8] | fold change [11, 24] 1.13 | fold fluorescence [14] 1.62 [at 110.5 µM]

Cn1nc(-c2ccc(CN[C@@H]3CCc4ccc(O)cc43)cc2)c2cnc(NCCCN3CCCC3)nc21
active: growth inhibition [1] 61% | growth inhibition [4] 101%
inactive: inhibition [2] 8% | inhibition [3] 2% | outcome [5] | outcome [6] | outcome [7] | outcome [8]

CC1(C)C(=O)NC2=C1C(=O)C(=O)c1ccccc12
active: growth inhibition [4] 93% | fold change [11, 24] 0.672
1170: cell count [11, 26]
inactive: inhibition [2] -8% | inhibition [3] 1% | outcome [5] | outcome [6] | outcome [7] | outcome [8] | remaining activity [10] 80.1% | z-score [13] -0.705
1.77: fold change [11, 25]
1740: cell count [11, 27]

CCCCCCCc1ccc(-c2c(C)[nH]c(C)c(Cl)c2=O)cn1
inactive: inhibition [2] -4% | inhibition [3] -2% | outcome [5] | outcome [6] | outcome [7] | outcome [8]
active: growth inhibition [1] 96% | growth inhibition [4] 99%

CC(=O)Nc1cccc(C(=O)Nc2cccc(-c3cccc(-c4nc5ccccc5[nH]4)c3)c2)c1
inactive: inhibition [2] 41% | inhibition [3] -5% | outcome [5] | outcome [6] | outcome [7] | outcome [8]
active: growth inhibition [1] 66% | growth inhibition [4] 100%

FC(F)(F)c1cccc(CNCCCCCNCc2ccc(Cl)cc2)c1
inactive: growth inhibition [1] 15% | inhibition [2] 13% | inhibition [3] -5% | outcome [5] | outcome [6] | outcome [7] | outcome [8]
active: growth inhibition [4] 91%

CCCC(C)NC(=O)C(N)Cc1cccc(I)c1 (configuration not stated)
active: growth inhibition [1] 65% | growth inhibition [4] 95%
inactive: inhibition [2] 11% | inhibition [3] 0% | outcome [5] | outcome [6] | outcome [7] | outcome [8]

COCc1cccc(-c2cc(-c3ccc(S(C)(=O)=O)cc3)cnc2N)c1
inactive: inhibition [2] 10% | inhibition [3] -2% | outcome [5] | outcome [6] | outcome [7] | outcome [8]
active: growth inhibition [1] 88% | growth inhibition [4] 98%

CCc1ccc(OCc2ccccc2C(=O)Nc2ccc3nc(C)cc(N)c3c2)cc1
1.57 and 0.955: fold change [11, 25]
inactive: inhibition [3] 0% | outcome [5] | outcome [6] | outcome [7] | outcome [8] | remaining activity [10] 108% | fold change [11, 24] 0.988 and 0.896 | z-score [12, 28] -0.512 | z-score [13] -0.7
active: growth inhibition [1] 74% | inhibition [2] 98% | growth inhibition [4] 99% | AC50 [15] 9.34 µM | AC50 [16] 11.8 µM | AC50 [17] 3.32 µM | AC50 [18] 3.32 µM | AC50 [19] 7.42 µM | AC50 [20] 8.33 µM | AC50 [21] 8.33 µM | AC50 [22] 5.25 µM | IC50 [23] 9.34 µM
1370 and 181: cell count [11, 26]
1390 and 202: cell count [11, 27]
0.826: z-score [12, 29]

CCN(CC)C(=NCCCCCCN=C(NC(N)=NCc1cccc(Cl)c1)N(CC)CC)NC(N)=NCc1cccc(Cl)c1
inactive: inhibition [2] 17% | inhibition [3] -8% | outcome [5] | outcome [6] | outcome [7] | outcome [8]
active: growth inhibition [1] 99% | growth inhibition [4] 99%

O=C1C(c2ccccc2)=C(Nc2ccc(Cl)cc2)c2ccccc21
inactive: inhibition [2] 5% | inhibition [3] -2% | outcome [5] | outcome [6] | outcome [7] | outcome [8]
active: growth inhibition [1] 59% | growth inhibition [4] 91%
